Out of some 420,000 compounds screened, about 50,000 (12%) were called active. About 26% were inconclusive and are not listed. Shown is part of a subset that was picked to be rich in actives. Values without a mark were called inactive. Calls come from the whole dose curve; as a rule, active = well fitted inhibition curve with a large enough effect; inconclusive = small, poorly fitted or top-dose-only effect; inactive = flat fitted curve, though single readings scatter.
Test: qHTS for Inhibitors of human tyrosyl-DNA phosphodiesterase 1 (TDP1): qHTS in cells in presence of CPT; note: nearly all actives have a fitted effect of over 55% in size
Conditions: chicken DT40 Tdp1-/-;hTDP1 cells + 20 nM CPT, ATP luminescence, 48 h; series mostly up to 46.2 µM; activity change, negative = growth inhibition: at the top concentration
In short: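 Cell growth measured by CellTiter-Glo luminescence after a minimum 48 h, 37 C compound exposure with 20 nM CPT in Tdp1-knockout DT40 cells stably expressing hTDP1, seeded 400/well; qHTS titration format.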
% is set by controls: 0 for no effect and ±100 for the full control effect; potency is the fitted concentration of half-maximal effect.

Row | SMILES | Potency | activity change, negative = growth inhibition
1 | COc1ccc(-c2csc3nc(-c4ccccc4F)oc(=O)c23)cc1OC | 18.4 µM (active) | –
2 | O=C(/C=C/c1ccccc1)Nc1nnc(SCC(=O)c2ccc3ccccc3c2)s1 | – | -27.6% (inactive)
3 | Cc1cnc(NC(=O)c2ccc(Cl)nc2)s1 | – | -19.3% (inactive)
4 | CSc1nsc(SCC(=O)Nc2cc(C(=O)O)ccc2C)n1 | – | -9.95% (inactive)
5 | COc1cc(NC(=O)c2noc3c2CSc2ccccc2-3)cc(OC)c1OC | 9.2 µM (active) | –
6 | CCC(C)(C)NC(=O)C(c1ccc(O)cc1)N(Cc1ccco1)C(=O)CCC(=O)Nc1ccccn1 (stereo not drawn) | – | -11.3% (inactive)
7 | CCC1(c2ccccc2)NC(=O)N(CC(=O)c2ccc3c(c2)OCO3)C1=O (stereo not drawn) | – | -5.41% (inactive)
8 | CCC1CCC/C1=N\NC(=O)c1ccc(Cl)cc1 (stereo not drawn) | – | 10.2% (inactive)
9 | Cc1nnc(SCC(=O)N/N=C/c2cn(-c3ccccc3)nc2-c2ccc(F)cc2)n1-c1ccccc1 | – | -12.7% (inactive)
10 | COc1ccc2ccn(C)c2c1 | – | 2.6% (inactive)
11 | CN1CCN(CCC(=O)N/N=C/C=C2\N(C)c3ccccc3C2(C)C)CC1 | – | -20.6% (inactive)
12 | O=C(Cc1ccc(Cl)cc1)NC1CCS(=O)(=O)C1 (stereo not drawn) | – | -2.99% (inactive)
13 | CCCCN(C(=O)/C=C/c1ccco1)c1c(N)n(CC(C)C)c(=O)[nH]c1=O | – | 6.51% (inactive)
14 | O=C(Cn1cc(SCc2cccc(Cl)c2)c2ccccc21)N1CCCCC1 | 18.4 µM (active) | –
15 | Cc1cc(NC(=O)Nc2ccc(Cl)cc2)n(-c2ccccc2)n1 | – | 1.8% (inactive)
16 | CCC(=O)N1CCc2cc(CNC(=O)Nc3ccccc3Cl)ccc21 | – | -29.4% (inactive)
17 | Cc1ccc(SCC2=NNC(=O)C2)cc1 | – | -7.49% (inactive)
18 | O=C(NCCC1CCCCN1S(=O)(=O)c1ccccc1)C(=O)NCC1CCCO1 (stereo not drawn) | – | 5.7% (inactive)
19 | COc1ccc(C(=O)NNC(=S)NC(=O)c2ccccc2[N+](=O)[O-])cc1 | 18.4 µM (active) | –
20 | COC1[C@H](OC(N)=O)C(O)[C@H](Oc2ccc3c(O)c(NC(=O)c4ccc(O)c(CC=C(C)C)c4)c(=O)oc3c2C)OC1(C)C (stereo partly drawn) | – | -3.46% (inactive)
21 | Cc1ccc(CN2C(=O)CCC2C(=O)NCCCN2CCCCC2C)cc1 (stereo not drawn) | – | -1.28% (inactive)
22 | Cc1oc(C)c2c(=O)cc(-c3ccc4c(c3)OCO4)cc(OC(=O)c3ccc(Cl)cc3)c12 | 20.6 µM (active) | –
23 | Cc1ccc(C)c(S(=O)(=O)N2CCN(CC(=O)Nc3ccc([N+](=O)[O-])cc3)CC2)c1 | 14.6 µM (active) | –
24 | CC(C)COc1ccc(C(=O)NNC(=O)CCC(=O)c2cccs2)cc1 | – | -2.08% (inactive)
25 | O=C(Nc1ccccc1)c1ccccc1Br | – | 2.75% (inactive)
26 | C[C@H](NC(=O)c1ccccc1Cl)C(=O)OCCOc1cccc(Cl)c1 | – | -17.7% (inactive)
27 | Cc1nn(-c2ncccn2)c2c1C(=O)CC(C)(C)C2Br (stereo not drawn) | 20.6 µM (active) | –

Row | SMILES | Potency | activity change, negative = growth inhibition
28 | COC(=O)C1=C(C)NC(=S)NC1c1ccc(OCC(=O)N2CC(C)OC(C)C2)c(OC)c1 (stereo not drawn) | – | -17.4% (inactive)
29 | COc1ccc(N2CCN(S(=O)(=O)c3ccc4c(c3)N(C(C)=O)CCO4)CC2)cc1 | – | -25.4% (inactive)
30 | O=C(CCN1C(=O)[C@@H]2Cc3ccccc3CN2C1=O)NCCc1ccccc1 | – | -0.504% (inactive)
31 | CCN1C(=NCc2ccc(OC)cc2)N[C@@H](CCc2ccccc2)[C@H](C(=O)NCc2ccc(OC)cc2)[C@H]1C | 18.4 µM (active) | –
32 | CCCc1nc2c(c(=O)c3ccccc3n2C)c(=O)n1C1CCCCCC1 | 18.4 µM (active) | –
33 | O/N=C(\C[n+]1ccccc1)c1ccc(Br)cc1 | – | -2.78% (inactive)
34 | CSc1nc2ccccc2c(=O)n1Cc1ccc(F)cc1 | – | -1.98% (inactive)
35 | Cc1nc(=O)c(-c2ccccc2)c(C)n1-c1ccc(Br)cc1 | – | -15.6% (inactive)
36 | O=S(=O)(c1ccccc1)c1nc(-c2ccc(Cl)cc2Cl)oc1N1CCCCC1 | 14.6 µM (active) | –
37 | Cc1nn(CCOc2ccccc2)c(=O)n1-c1ccccc1F | – | -4.12% (inactive)
38 | COc1ccccc1N(CC(=O)Nc1ccc(C(F)(F)F)cc1)S(C)(=O)=O | – | 11.3% (inactive)
39 | CC1CN(CC(=O)NC(C)c2ccccc2)CC(C)O1 (stereo not drawn) | – | 1.9% (inactive)
40 | COc1ccc(NC(=O)CN2C(=O)NC(C)(c3ccccc3)C2=O)cn1 (stereo not drawn) | – | -5.76% (inactive)
41 | O=C(Nc1cc(C(F)(F)F)ccc1Cl)c1cc2nc(-c3ccc4c(c3)OCO4)cc(C(F)(F)F)n2n1 | – | 0.0565% (inactive)
42 | CCNc1nc(Oc2ccc(C(=O)OC)cc2)nc(N2CCOCC2)n1 | – | -2.75% (inactive)
43 | C=CCc1ccc(OCC(O)CN2CCN(Cc3ccccc3)CC2)c(OC)c1 (stereo not drawn) | – | -24.3% (inactive)
44 | CSC1=NC2(C)CCCCC2C12C=CC(=O)C=C2 (stereo not drawn) | – | -2.58% (inactive)
45 | CC(=O)Nc1ccc(S(=O)(=O)Oc2ccc(/C=N/N=C3/NC(=O)C(CC(=O)O)S3)cc2)cc1 (stereo not drawn) | – | -18.8% (inactive)
46 | COC(=O)C1=C(C(=O)OC)[C@@H]2N(Cc3ccccc3)c3ccccc3[C@@]23C[C@@H](C(=O)OC)N(S(=O)(=O)c2ccc(C(F)(F)F)cc2)C3=N1 | – | -26.2% (inactive)
47 | CN1OC[C@@H]2CN(C(=O)c3cccnc3)[C@H](c3ccc(N4CCCCC4)cc3)C[C@@H]21 | – | 6.47% (inactive)
48 | NC(=O)c1cc2ccccc2o/c1=N/NC(=O)c1cccc(F)c1 | – | -23.1% (inactive)
49 | Cc1ccc2nc(-c3ccc(O)cc3)c(Nc3ccc4c(c3)OCO4)n2c1 | 23.1 µM (active) | –
50 | O=C(NCc1ccc(F)cc1)C1CCN(C(=O)Nc2ccc(F)cc2)CC1 | – | 7.91% (inactive)
51 | CC(=O)Nc1ccc(NC(=O)COc2ccc(-c3ccccc3)cc2)cc1 | – | -14.1% (inactive)
52 | Cc1cc(S(=O)(=O)NCc2ccccn2)c(Cl)cc1Cl | – | -2.32% (inactive)
53 | CCN1CCC2(CC1)N=C(c1ccc(F)cc1)C(=S)N2C(=O)c1ccc(C)cc1 | 8.2 µM (active) | –
